The values below come from PubChem BioAssay AID2384 (Southern Research Specialized Biocontainment Screening …, 2010).

Screen size: about 2,300 compounds; about 1,100 (48%) were called active. The rule behind the calls is not given here. So high a share suggests a set chosen from earlier hits. This is one part of the list. Entries that show only a call come without a potency. Potency and affinity values are given separately.

Usually inhibition stands for the relative decrease from the control value, in per cent.

This assay is described as follows: S. typhi counter-screen signal inhibition – fluorescence, 4 h, counter-screen for PhoP regulon inhibitor project, dose response (AID 2384). To be noted: S. typhi GFP reporter counter-screen; series mostly up to 150 µM. (In general: The purpose of a counterscreen is to sort out artefacts and off-target activity.)
With `Cc1cnc(C(=O)Nc2nnc(C)s2)cn1`, the inhibition entry is “inactive”.

With `O=C(O)C1Cc2ccccc2CN1S(=O)(=O)c1ccc2ccccc2c1` (configuration not stated), the inhibition result is “inactive”.

For the molecule `CN1CCCN(S(=O)(=O)c2ccc3c(c2)OCCO3)CC1`, the inhibition result was “inactive”.

For the molecule `O=S(=O)(Nc1cccc(-c2cn3c(n2)SCC3)c1)c1ccc(F)cc1F`, the inhibition entry is “inactive”.

In the case of `COc1ccc(NC(=O)N(CCc2ccccc2)Cc2cc3c(C)cc(C)cc3[nH]c2=O)cc1`, the inhibition entry is “inactive”.

For the molecule `CCC(CC)C(=O)NCCc1cc2ccc(C)cc2[nH]c1=O`, the inhibition entry was “inactive”.

As to `COc1ccc(Cl)cc1-c1n[nH]c(=S)o1`, the inhibition entry was “inactive”.

Consider `CC1CC1C(=O)Nc1nc2ccc(S(C)(=O)=O)cc2s1` (configuration not stated), for which the inhibition entry was “inactive”.

Consider `Cc1ccc(N2C(=O)[C@@H]3[C@H](C2=O)[C@H]2C=CC=NN2[C@@H]3C(=O)Nc2ccc(Cl)cc2)cc1`, for which the inhibition entry is “inactive”.

With `COc1ccccc1CNC(=O)Cn1c(=O)oc2cc(S(=O)(=O)N3CCCC3)ccc21`, the inhibition entry is “inactive”.

With `COc1cccc(NC(=O)COC(=O)Cc2ccccc2[N+](=O)[O-])c1`, the inhibition result was “inactive”.

As to `Cc1ccc(NC(=O)c2sccc2C)cc1[N+](=O)[O-]`, the inhibition result was “inactive”.

For `O=C(N/N=C/c1cccc(OCc2ccccc2)c1)c1cccs1`, the inhibition entry was “inactive”.

Consider `O=C(Nc1ccc(Cl)cc1)c1cccs1`, for which the inhibition entry was “inactive”.

As for `Cc1ccc(NC2OC(CO)C(O)C(O)C2O)cc1` (configuration not stated), the inhibition entry is “inactive”.

Consider `O=C1CC(NC(=O)C(F)(F)F)=NN1c1ccccc1`, for which the inhibition entry was “inactive”.

Take `Cc1nc2ccc(NC(=O)C(F)(F)F)cc2o1`: the inhibition entry is “inactive”.

Take `NS(=O)(=O)c1cc2c(cc1Cl)NC(Cc1ccccc1)NS2(=O)=O` (configuration not stated): the inhibition result is “inactive”.

In the case of `CCOc1cc(S(=O)(=O)N2CCN(CC)CC2)ccc1Cl`, the inhibition result was “inactive”.

As for `c1ccc2cc(CSCc3nc4ccccc4[nH]3)ccc2c1`, the inhibition result was “inactive”.

Take `CCOC(=O)C1CCN(C(=O)CCc2nc3ccccc3[nH]2)CC1`: the inhibition result is “inactive”.

Regarding `C#CCOCCOCCOCCNc1nc(N2CCN(C(=O)CCCCCCCCCCNC(=O)[C@H]([C@@H](C)CC)n3cc(CCCCN=C(N)N)nn3)CC2)nc(N2CCN(C(=O)CCCCCCCCCCNC(=O)[C@@H]([C@H](C)O)n3cc(C)nn3)CC2)n1`, the inhibition entry is “inactive”.

As for `C#CCOCCOCCOCCNc1nc(N2CCN(C(=O)CCCCCCCCCCNC(=O)[C@@H](CCSC)n3cc(CCO)nn3)CC2)nc(N2CCN(C(=O)CCCCCCCCCCNC(=O)[C@H]([C@@H](C)CC)n3cc(CCCCCN)nn3)CC2)n1`, the inhibition entry was “inactive”.

Take `c1cc2c(cc1Oc1nc(N3CCOCC3)nc(N3CCOCC3)n1)OCO2`: the inhibition result was “inactive”.

As to `COc1cc(CNC(=O)CCC(=O)N2C[C@H]3C[C@H](C2)c2cccc(=O)n2C3)cc(OC)c1OC`, the inhibition entry was “inactive”.

Take `CC1(C)Cc2c(sc(NC(=O)COc3ccc(Cl)cc3)c2C(N)=O)C(C)(C)N1`: the inhibition entry is “inactive”.

For `CCC(=O)N(Cc1cc2cc(OC)ccc2[nH]c1=O)c1ccc(C)cc1C`, the inhibition entry was “inactive”.
